In PubChem BioAssay AID720514 (Broad Institute, 2013) one finds outcome data, which are given here for 66 compounds.

Each structure is given as a SMILES string. In all, about 2,100 compounds went through this assay and about 300 (14%) were called active. Roughly 2% stayed inconclusive and do not appear here.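 Rule for the calls: active = every replicate test run called active, with the signal falling and half-maximal concentration within twice the top valid dose; inconclusive = the replicate test runs disagree in their calls; inactive = every test run inactive, including effects in the opposite direction.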 Only a sample is shown. Entries with a potency or affinity are not part of this list.

A short description of this assay: inhibitors of PGC1a acetylation in cells, dose response, cell-based, cherry-picked samples (AID 720514).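 Note: actives lower the acetylation signal so they count as inhibitors of PGC1a acetylation.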 The settings on record: U2OS PGC1a acetylation, AlphaLISA, overnight; series mostly up to 19.5 µM.
Turning to `CCC(C)(C)n1nnnc1C(c1ccccc1OC)N1CCSCC1` (stereo unspecified), the outcome was inactive.
The value for `CC(NS(=O)(=O)c1ccccc1Cl)C1CC2CCC1C2` (stereo unspecified) was “inactive”; that for `C/C=C(/C)C(=O)O[C@@H]1c2cc(OC)c(OC)c(OC)c2-c2c(cc3c(c2OC)OCO3)C[C@H](C)[C@]1(C)O` was “inactive”; that for `O=C(CCc1nc2ccccc2c(=O)[nH]1)Nc1ccc(N2CCCCC2)cc1` was “inactive”.
For `Cn1ncc(C(=O)Nc2ccc(Cl)cc2)c1C(F)(F)F`, the call was inactive.
For `O=C(Cc1ccc(Cl)cc1)c1c[nH]c(C(=O)NCc2cccnc2)c1`, the result was inactive.
For `O=C(CCCc1nc(-c2ccccc2Cl)no1)NCc1cccnc1`, the outcome was inactive.
As for `O=C(NCc1ccccc1)C1Cc2c(-c3ccc(Cl)cc3)ccnc2O1` (stereo unspecified), the call was inactive.
With `COc1cccc(N(CC(=O)NCc2cccnc2)S(C)(=O)=O)c1`, the outcome was inactive.
For `O=C(CCCCCN1C(=O)c2cccc3cccc(c23)C1=O)NCc1cccnc1`, the outcome was inactive.
The entry for `O=C(NCc1cccnc1)c1ccc(NC(=O)c2ccc(Br)cc2)cc1` is “inactive”; for `CN(C)CC(O)c1ccc(C=Cc2ccc(Cl)cc2)cc1` (stereo unspecified) it is “inactive”; for `CC(=O)Nc1ccc(NC(=O)CN(c2cccc([N+](=O)[O-])c2)S(C)(=O)=O)cc1` it is “inactive”.
The entry for `COc1ccc(CCn2c(-c3ccc(OC)cc3)nc3c(c(=O)c4ccccc4n3C)c2=O)cc1` is “inactive”; for `COc1ccccc1/C=C1\SC(=O)N(CCC(=O)NCCCn2ccnc2)C1=O` it is “inactive”.
With `CCN(CC)C(=O)CSc1nnc2nnc3cc(Cl)ccc3n12`, the compound was called inactive.
The value for `COC(=O)c1ccc(NC(=O)c2cccnc2)cc1` was “inactive”.
The entry for `COc1ccccc1NC(=O)c1ccc(NC(=O)CNC(=O)c2ccc(OC)c(OC)c2)cc1` is “inactive”.
The value for `COc1ccc(-c2csc3nc(C)nc(N4CCC(C)CC4)c23)cc1OC` was “inactive”; that for `COc1ccc(Nc2nnc(C)c3ccccc23)cc1` was “inactive”; that for `COc1ccc(Nc2nnc(-c3ccc(C(N)=O)cc3)c3ccccc23)cc1` was “inactive”.
With `O=C(Cc1ccccc1)Nc1cccc(-c2nc3ncccc3o2)c1`, the result was inactive.
As for `CC1CC(NS(=O)(=O)c2cccs2)CC(C)(C)C1` (stereo unspecified), the call was inactive.
The value for `Nc1c(C(=O)Nc2ccccc2)sc2ncc([N+](=O)[O-])cc12` was “inactive”; that for `COc1ccc(Nc2nc(N)c(C(=O)c3ccc(OC)cc3)s2)cc1` was “inactive”.
The entry for `OC1CCCC1NCc1ccnc2cc(Cl)ccc12` (stereo unspecified) is “inactive”.
As for `Cc1ccc(Nc2nnc(C)c3ccccc23)c(C)c1`, the call was inactive.
Regarding `COc1ccc(OC)c(C(=O)/C=C/c2ccccc2C(F)(F)F)c1`, the result was inactive.
The entry for `C[C@@H]1CN([C@H](C)CO)C(=O)c2c(c3ccccc3n2C)-c2ccccc2CO[C@@H]1CN(C)C(=O)Nc1cccc(C(F)(F)F)c1` is “inactive”; for `COc1cc(-c2cnc3c(NC(C)=O)cc(-c4ccccc4CN(C)C)cn23)cc(OC)c1OC` it is “inactive”.
In the case of `Cn1c(CN2CCCC2)nc2cc(NC(=O)COc3ccc(Cl)cc3)ccc21`, the outcome was inactive.
With `C=CCS(=O)(=O)c1nc2ccccc2s1`, the outcome was inactive.
The entry for `Cc1cc(C)nc(NC(=O)c2c(-c3ccccc3Cl)noc2C)n1` is “inactive”.
The value for `COc1cc(-c2nnn(CC#N)n2)ccc1OCc1ccccc1` was “inactive”.
The entry for `COc1ccc(-c2cc(-c3ccccc3O)[nH]n2)cc1OC` is “inactive”.
`COc1ccccc1NC(=O)N1C[C@@H]2N[C@H](C1)C2c1ccc(/C=C/c2ccccc2)cc1` (stereo partly specified): the compound was classed as inactive.
In the case of `O=C(C1CCC1)N1CCN(S(=O)(=O)c2ccccc2)CC1`, the call was inactive.
The value for `O=C(Nc1ccccc1)C1=C[C@@H](c2ccc(C(F)(F)F)cc2)C[C@@H](OCc2ccc(CO)cc2)O1` was “inactive”; that for `COC(=O)C[C@H]1c2cc(C(F)(F)F)ccc2S(=O)(=O)N1Cc1ccc(OC)cc1` was “inactive”; that for `Cc1nnc(NCc2ccccc2)c2ccccc12` was “inactive”.
The value for `O=C(CC1CC1)N[C@H]1CC[C@H](CCNS(=O)(=O)c2ccc(Cl)cc2)O[C@H]1CO` was “inactive”; that for `CC(=O)c1cc(-c2ccccc2)n(CCC(=O)NC2CCCCC2)c1C` was “inactive”; that for `O=C(c1cc(C2CC2)on1)N1CCCC(N2CCN(c3cccc(C(F)(F)F)c3)CC2)C1` (stereo unspecified) was “inactive”.
Consider `COc1cc2cc(-c3ccc(O)cc3O)nc(C)c2cc1OC`, for which the compound was called inactive.
The entry for `Cc1ccc(C(=O)N2CCN(c3ccc(NC(=O)c4ccc(Br)o4)cc3)CC2)cc1` is “inactive”; for `O=C(Cc1ccccc1)N1CCN(c2ccc([N+](=O)[O-])cc2)CC1` it is “inactive”; for `O=C(CN1CCC(n2nnc3cc(F)ccc32)CC1)NCc1ccco1` it is “inactive”.
The value for `C[C@@H]1CN([C@@H](C)CO)C(=O)c2c(c3ccccc3n2C)-c2ccccc2CO[C@@H]1CN(C)C(=O)Nc1ccc(F)cc1` was “inactive”.
Consider `Cc1cc(C)c2nc(N(CCCN(C)C)C(=O)c3ccc(S(=O)(=O)N4CCCCCC4)cc3)sc2c1`, for which the outcome was inactive.
The value for `CN1c2ccccc2C2(C)CCCC3=Cc4cccc([N+](=O)[O-])c4OC312` (stereo unspecified) was “inactive”.
With `O=C(Cc1ccccc1)Nc1ccc(NC(=O)c2cccs2)cc1`, the compound was classed as inactive.
On to `Cc1cccc(C(=O)Nc2ccc(C(=O)/C=C/c3cccnc3)cc2)c1`, for which the result was inactive.
The entry for `O=C(CS(=O)CC(=O)Nc1cccc2c1CCCC2)Nc1ccc(F)cc1` (stereo unspecified) is “inactive”; for `CNC(=O)c1nnsc1S(=O)c1ccc(Cl)cc1` (stereo unspecified) it is “inactive”; for `Clc1ccc(-c2nnc(-c3ccccc3)nc2N2CCSCC2)cc1` it is “inactive”.
Take `Nc1c(C(=O)Nc2ccccc2)c2nc3ccccc3nc2n1CCCN1CCOCC1`: the outcome was inactive.
Turning to `CC(=O)NC(c1cccc(F)c1)c1nc(-c2cccc(C(C)C)c2)cs1` (stereo unspecified), the compound was classed as inactive.
The entry for `COc1cc2nc(SCc3c(C)noc3C)n(CCC3=CCCCC3)c(=O)c2cc1OC` is “inactive”; for `c1ccc(N2CCN(c3ccccc3)C2c2ccncc2)cc1` it is “inactive”; for `CCC(CC)C(=O)c1c[nH]c(C(=O)NCc2ccccc2)c1` it is “inactive”.
The entry for `CCOC(=O)C1CCCN(S(=O)(=O)c2ccc3c(c2)NC(=O)CO3)C1` (stereo unspecified) is “inactive”.
Consider `CCOc1ccc2c(c1)C(C)=CC(C)(C)N2S(=O)(=O)c1ccc(C)cc1`, for which the outcome was inactive.
With `O=C1CC(Sc2nnc(-c3ccccc3O)o2)C(=O)N1c1ccccc1` (stereo unspecified), the result was inactive.
For the compound `CCOC(=O)c1[nH]c(C)c(C(=O)Nc2cc(OC)ccc2OC)c1C`, the result was inactive.
For the compound `CC(=O)c1ccc(N2CCN(c3ccc(S(=O)(=O)NCCN(C)C)cc3[N+](=O)[O-])CC2)cc1`, the compound was called inactive.
Consider `CC(=O)c1ccc(N2CCN(c3ccc(S(=O)(=O)NCCCN(C)C)cc3[N+](=O)[O-])CC2)cc1`, for which the result was inactive.
